Experimental data published in the supplement of paper PMC4466140.

Each binder was assayed against ScBbc1 (assay: SPOT peptide array binding signal intensity (averaged, normalized) (arbitrary units (background-subtracted, floor 0; scale differs between SH3 domains)); higher = stronger binding of the SH3 domain to the peptide).
In short: (§1)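 GST-SH3 fusions from four yeast species, purified on glutathione Sepharose, were incubated at 10 μg/ml overnight at 4°C on membranes of synthetic 15-mer peptides in which cysteines were replaced with serines. Binding signal is the normalized, background-subtracted spot intensity averaged over replicates, in domain-specific arbitrary units.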
In the case of FLIKFTPKFPQSIDH, the “SPOT peptide array binding signal intensity” value is reported as 5.5.

The binders below were run against ScBem1-D1 in the same assay as above.
In short: as §1
For FLIKFTPKFPQSIDH, the “SPOT peptide array binding signal intensity” value was 47.5.

What follows are binders tested against ScBzz1-D1 in the same assay as above.
In short: as §1
FLIKFTPKFPQSIDH was tested, and the “SPOT peptide array binding signal intensity” value was 224.

The binders below were run against ScBzz1-D2 in the same assay as above.
In short: as §1
FLIKFTPKFPQSIDH was tested, and the “SPOT peptide array binding signal intensity” value was 611.

The binders below were run against ScCyk3 in the same assay as above.
In short: as §1
For FLIKFTPKFPQSIDH, the “SPOT peptide array binding signal intensity” value was 145.

What follows are binders tested against ScFus1 in the same assay as above.
In short: as §1
FLIKFTPKFPQSIDH was tested, and the “SPOT peptide array binding signal intensity” value was 1850.

The binders below were run against ScHof1 in the same assay as above.
In short: as §1
With FLIKFTPKFPQSIDH the “SPOT peptide array binding signal intensity” value was 3.25.

Each binder was assayed against ScHse1 in the same assay as above.
In short: as §1
In the case of FLIKFTPKFPQSIDH, the “SPOT peptide array binding signal intensity” value is reported as 2710.

The binders below were run against ScLsb1 in the same assay as above.
In short: as §1
For FLIKFTPKFPQSIDH, the “SPOT peptide array binding signal intensity” value was 1.

Each binder was assayed against ScLsb2 in the same assay as above.
In short: as §1
FLIKFTPKFPQSIDH was tested, and the “SPOT peptide array binding signal intensity” value was 9.

These binders were tested against ScLsb3 in the same assay as above.
In short: as §1
For FLIKFTPKFPQSIDH, the “SPOT peptide array binding signal intensity” value was 706.

The binders below were run against ScLsb4 in the same assay as above.
In short: as §1
For FLIKFTPKFPQSIDH, the “SPOT peptide array binding signal intensity” value was 80.

The binders below were run against ScMyo3 in the same assay as above.
In short: as §1
For FLIKFTPKFPQSIDH, the “SPOT peptide array binding signal intensity” value was 15.5.

What follows are binders tested against ScMyo5 in the same assay as above.
In short: as §1
With FLIKFTPKFPQSIDH the “SPOT peptide array binding signal intensity” value was 14.

What follows are binders tested against ScNbp2 in the same assay as above.
In short: as §1
FLIKFTPKFPQSIDH was tested, and the “SPOT peptide array binding signal intensity” value was 715.

Each binder was assayed against ScPex13 in the same assay as above.
In short: as §1
With FLIKFTPKFPQSIDH the “SPOT peptide array binding signal intensity” value was 86.5.

The binders below were run against ScRvs167 in the same assay as above.
In short: as §1
For FLIKFTPKFPQSIDH, the “SPOT peptide array binding signal intensity” value was 47.

Each binder was assayed against ScSho1 in the same assay as above.
In short: as §1
In the case of FLIKFTPKFPQSIDH, the “SPOT peptide array binding signal intensity” value is reported as 2000.

The binders below were run against ScSla1-D1-D2 in the same assay as above.
In short: as §1
In the case of FLIKFTPKFPQSIDH, the “SPOT peptide array binding signal intensity” value is reported as 322.

Each binder was assayed against ScSla1-D3 in the same assay as above.
In short: as §1
For FLIKFTPKFPQSIDH, the “SPOT peptide array binding signal intensity” value was 232.

Each binder was assayed against SpAbp1-D1 in the same assay as above.
In short: as §1
For FLIKFTPKFPQSIDH, the “SPOT peptide array binding signal intensity” value was 50.5.

What follows are binders tested against SpBbc1 in the same assay as above.
In short: as §1
In the case of FLIKFTPKFPQSIDH, the “SPOT peptide array binding signal intensity” value is reported as 27.

The binders below were run against SpBzz1-D1 in the same assay as above.
In short: as §1
With FLIKFTPKFPQSIDH the “SPOT peptide array binding signal intensity” value was 1440.

What follows are binders tested against SpBzz1-D2 in the same assay as above.
In short: as §1
In the case of FLIKFTPKFPQSIDH, the “SPOT peptide array binding signal intensity” value is reported as 17.8.

These binders were tested against SpCyk3 in the same assay as above.
In short: as §1
In the case of FLIKFTPKFPQSIDH, the “SPOT peptide array binding signal intensity” value is reported as 48.5.

The binders below were run against SpHof1 in the same assay as above.
In short: as §1
In the case of FLIKFTPKFPQSIDH, the “SPOT peptide array binding signal intensity” value is reported as 662.

The binders below were run against SpHof1-2 in the same assay as above.
In short: as §1
With FLIKFTPKFPQSIDH the “SPOT peptide array binding signal intensity” value was 126.

The binders below were run against SpHof1-3 in the same assay as above.
In short: as §1
FLIKFTPKFPQSIDH was tested, and the “SPOT peptide array binding signal intensity” value was 1580.

These binders were tested against SpHse1 in the same assay as above.
In short: as §1
With FLIKFTPKFPQSIDH the “SPOT peptide array binding signal intensity” value was 1950.

What follows are binders tested against SpLsb1 in the same assay as above.
In short: as §1
FLIKFTPKFPQSIDH was tested, and the “SPOT peptide array binding signal intensity” value was 11.5.

What follows are binders tested against SpLsb4 in the same assay as above.
In short: as §1
For FLIKFTPKFPQSIDH, the “SPOT peptide array binding signal intensity” value was 610.

What follows are binders tested against SpMyo1 in the same assay as above.
In short: as §1
For FLIKFTPKFPQSIDH, the “SPOT peptide array binding signal intensity” value was 75.

These binders were tested against SpNbp2 in the same assay as above.
In short: as §1
With FLIKFTPKFPQSIDH the “SPOT peptide array binding signal intensity” value was 1010.

Each binder was assayed against SpPex13 in the same assay as above.
In short: as §1
With FLIKFTPKFPQSIDH the “SPOT peptide array binding signal intensity” value was 309.

The binders below were run against SpRvs167 in the same assay as above.
In short: as §1
For FLIKFTPKFPQSIDH, the “SPOT peptide array binding signal intensity” value was 49.8.

What follows are binders tested against SpSla1-D1-D2 in the same assay as above.
In short: as §1
With FLIKFTPKFPQSIDH the “SPOT peptide array binding signal intensity” value was 4.

The binders below were run against SpSla1-D3 in the same assay as above.
In short: as §1
With FLIKFTPKFPQSIDH the “SPOT peptide array binding signal intensity” value was 172.
